Screening data deposited in PubChem BioAssay by several laboratories.
ugtP null kill: growth inhibition of S. aureus ugtP deletion strain; AID 1259309; hit rate 0.54% among 330,000; growth inhibition, % (concentration not given with the values); S. aureus RN4220 ugtP deletion, OD600 growth, 16 h; in the data active = growth inhibition above about 68%
BJeLR lethal: BJeLR cell viability loss | hit rate 0.17% among 300,000 | inhibition, % (test concentration not listed) | BJeLR (HRASV12) viability, CellTiter-Glo ATP luminescence, 48 h; in the data active = inhibition above about 50%
RN4220 kill: kills Staphylococcus aureus RN4220; S. aureus RN4220 growth, OD600, 16 h; inhibition, % (test concentration not listed); hit rate 0.33% among 330,000; AID 1259311; in the data active = inhibition above about 85%
CCHF vOTU inh-1: blocks the CCHF virus ovarian tumor domain protease; CCHFV vOTU protease, Pep-AMC fluorescence; inhibition, % at 11.5 µM; hit rate 0.55% among 370,000; AID 651958
Mtb hypoxia rep: inhibitors of hypoxia-regulated fluorescent reporter in Mycobacterium tuberculosis. M. tuberculosis hypoxia-regulated fluorescent reporter, fluorescence. fluorescence inhibition, % (concentration not given with the values). hit rate 0.1% among 300,000; in the data active = fluorescence inhibition mostly above about 23%, no sharp cut-off; inactive = mostly below about 17%
RecA splice inh: Mtb RecA intein splicing inhibition; inhibition, % (test concentration not listed); cell-free RecA intein splicing, fluorescence; hit rate 0.75% among 290,000; AID 2221; in the data active = inhibition above about 30%
Target sequence (P9WHJ3 whole entry, looked up, canonical isoform): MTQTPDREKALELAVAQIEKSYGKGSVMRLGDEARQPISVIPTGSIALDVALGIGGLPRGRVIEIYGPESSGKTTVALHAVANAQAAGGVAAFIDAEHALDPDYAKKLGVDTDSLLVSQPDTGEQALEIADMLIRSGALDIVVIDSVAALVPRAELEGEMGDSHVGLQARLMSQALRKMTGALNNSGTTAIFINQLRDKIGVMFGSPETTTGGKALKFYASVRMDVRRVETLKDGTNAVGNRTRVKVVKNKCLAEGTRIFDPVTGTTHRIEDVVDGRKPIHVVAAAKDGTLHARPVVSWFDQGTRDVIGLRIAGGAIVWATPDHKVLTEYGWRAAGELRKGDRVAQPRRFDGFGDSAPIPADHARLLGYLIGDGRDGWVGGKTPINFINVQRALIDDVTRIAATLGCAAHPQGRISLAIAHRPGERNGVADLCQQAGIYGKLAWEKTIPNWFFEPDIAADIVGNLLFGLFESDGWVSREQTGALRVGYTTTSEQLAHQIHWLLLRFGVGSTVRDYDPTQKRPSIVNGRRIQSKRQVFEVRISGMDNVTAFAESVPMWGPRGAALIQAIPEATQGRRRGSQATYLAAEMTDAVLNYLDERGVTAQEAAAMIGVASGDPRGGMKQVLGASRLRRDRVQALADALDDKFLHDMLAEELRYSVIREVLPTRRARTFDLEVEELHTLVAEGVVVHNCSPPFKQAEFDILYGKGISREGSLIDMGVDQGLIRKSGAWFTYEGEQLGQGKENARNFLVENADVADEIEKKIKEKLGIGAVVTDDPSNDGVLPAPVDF
CCHF vOTU inh-2: confirmation of CCHF virus vOTU protease inhibitors; shares compounds with CCHF vOTU inh-1; Recombinant CCHFV vOTU, Pep-AMC fluorescence; inhibition, % at 11.5 µM; hit rate 17% among 1,900; AID 686976
Large screens that a line does not name were inactive (follow-up assays come after a bar, where shown). Compounds with a hit are over-represented: about 1.6% of the library has one in this group of screens. Rule as the data show it, unless noted: active = inhibition above about 30%; inactive = the rest.

O=C(N/N=C\c1ccc(-c2ccccc2[N+](=O)[O-])o1)C1COc2cc3ccccc3cc2O1 (configuration not stated)	none (no result: ugtP null kill, RN4220 kill, Mtb hypoxia rep)
COc1ccc(S(=O)(=O)N(C)c2ccc(OC(=O)C(C)Oc3ccc(F)cc3)cc2)cc1 (configuration not stated)	none
O=C1N=C2SCCN2C1=Cc1ccccc1Cl	none (no result: BJeLR lethal, CCHF vOTU inh-1, RecA splice inh)
Nc1cc(S(=O)(=O)O)cc([N+](=O)[O-])c1O	CCHF vOTU inh-1 31 | CCHF vOTU inh-2 inactive
O=C1NC(=S)S/C1=C/c1ccc(OC(=O)c2ccco2)cc1	none (no result: ugtP null kill, RN4220 kill, Mtb hypoxia rep)
C#CCOCCOCCOCCNc1nc(N2CCOCC2)nc(N2CCN(C(=O)C(Cc3cc4ccccc4[nH]3)n3cc(C(N)C(C)CC)nn3)CC2)n1 (configuration not stated)	none (no result: BJeLR lethal, CCHF vOTU inh-1, RecA splice inh)
COCc1ccccc1C1=CC(=O)CC(c2ccc(OC)cc2)C1 (configuration not stated)	none (no result: BJeLR lethal, CCHF vOTU inh-1, RecA splice inh)
CC=C(C)C(=O)OC1CC(C)(C)CC2C3=CCC4[C@@]5(C)CCC(OC6OC(C(=O)O)C(O)C(OC7OCC(O)C(O)C7OC7OC(CO)C(O)C(O)C7O)C6OC6OC(CO)C(O)C(O)C6O)[C@@](C)(CO)C5CC[C@]4(C)[C@]3(C)CC(O)[C@@]12CO (some centres not stated)	none (no result: BJeLR lethal, CCHF vOTU inh-1, RecA splice inh)
CC(=O)N1CCN(c2ccc(N)cc2)CC1	CCHF vOTU inh-1 38.2 (no result: BJeLR lethal, RecA splice inh) | CCHF vOTU inh-2 inactive
COP1(=O)C=CC(N(Cc2ccccc2)S(=O)(=O)c2ccccc2[N+](=O)[O-])C(C)O1 (configuration not stated)	none (no result: BJeLR lethal, CCHF vOTU inh-1, RecA splice inh)
Cc1n[nH]c(C)c1CCN(C)C(=O)C1CCC(=O)N(CC2CCCCC2)C1 (configuration not stated)	none (no result: RecA splice inh)
O=C(O)c1ccc(N=Cc2c(O)ccc3ccccc23)cc1	none
COc1cc(C(c2c(C)n(C)n(-c3ccccc3)c2=O)c2c(C)n(C)n(-c3ccccc3)c2=O)cc(Br)c1O	none
CCOc1ccccc1NC(=O)c1nc(S(=O)(=O)Cc2ccccc2)ncc1Cl	none
COC(=O)c1sccc1NN=C(C)c1ccc(F)c(Cl)c1	none (no result: BJeLR lethal, CCHF vOTU inh-1, RecA splice inh)
COC(=O)C1=C(c2ccc(C(C)=O)cc2)CC2CCC1N2C(=O)NCc1ccco1 (configuration not stated)	none (no result: BJeLR lethal, CCHF vOTU inh-1, RecA splice inh)
Cc1ccc(S(=O)(=O)CCC(=O)NCCN2C(=O)S/C(=C\c3ccccc3)C2=O)cc1	CCHF vOTU inh-1 40.2 | CCHF vOTU inh-2 inactive
CC(Cl)=CCC1(CN2CCCC2=O)C(=O)NC(=O)NC1=O	none (no result: BJeLR lethal, CCHF vOTU inh-1, RecA splice inh)
O=C(O)c1ccc(-c2nc(-c3ccccc3)c(-c3cccs3)[nH]2)cc1	none
COc1ccc(C2C(C#N)=C(N)OC3=C2C(=O)CCC3)cc1Cn1nc(C)c([N+](=O)[O-])c1C (configuration not stated)	none
CC(=O)c1cccc(N(CC(=O)NC2CCCC2)C(=O)CNC(=O)c2cccs2)c1	CCHF vOTU inh-1 36 | CCHF vOTU inh-2 inactive
CC(=O)Nc1ccc(/C=N/NC(=S)NC(C)C)cc1	CCHF vOTU inh-1 36.4 (no result: ugtP null kill, RN4220 kill, Mtb hypoxia rep) | CCHF vOTU inh-2 inactive
CCCC(CNC(CNC)C(C)CC)NCCc1cc(C(F)(F)F)cc(C(F)(F)F)c1 (configuration not stated)	none (not shown: BJeLR lethal, CCHF vOTU inh-1, Mtb hypoxia rep, RecA splice inh)
CC1=C(C(=O)N(C(C)C)C(C)C)CC(CC(=O)NCc2cccc3ccccc23)C(=O)N1Cc1ccc(C(C)(C)C)cc1 (configuration not stated)	CCHF vOTU inh-1 33 (no result: ugtP null kill, BJeLR lethal, RN4220 kill, Mtb hypoxia rep, RecA splice inh) | CCHF vOTU inh-2 inactive
CCCCC1CCCO[C@@](C(=O)NCc2cc(C)n(C)n2)(C(F)(F)F)C1 (some centres not stated)	none (no result: BJeLR lethal, CCHF vOTU inh-1, RecA splice inh)
CC(=CC(=O)c1ccc(F)cc1)NCc1ccc2c(c1)OCO2	none (no result: BJeLR lethal, CCHF vOTU inh-1, RecA splice inh)
O=C(N/N=C/c1c(O)n(Cc2ccccc2)c(=O)[nH]c1=O)c1ccccc1O	none
O=C1Nc2cc(C(=O)NCC3CCCO3)ccc2S/C1=C/c1ccccc1F (configuration not stated)	CCHF vOTU inh-1 30.7 | CCHF vOTU inh-2 inactive
O=C(O)c1cccc(Cn2c(Cl)c(/C=N/NC(=O)c3ccc(O)cc3)sc2=O)c1	CCHF vOTU inh-1 31 (no result: ugtP null kill, RN4220 kill, Mtb hypoxia rep) | CCHF vOTU inh-2 inactive
Cc1ccc(C(C)C)c(OCc2ccc(C(=O)NN=Cc3ccc(C(=O)O)cc3)cc2)c1	none (no result: BJeLR lethal, CCHF vOTU inh-1, RecA splice inh)
CC(C)n1c(SC2C(=O)CC(C)(C)CC2=O)nc2c1c(=O)n(C)c(=O)n2C	CCHF vOTU inh-1 30.5 | CCHF vOTU inh-2 inactive
CC(=O)C(C(C)=O)C1(O)C(=O)c2ccccc2C1=O	CCHF vOTU inh-1 100.9 | CCHF vOTU inh-2 inactive
Cc1cc(Br)cn2c(Cc3ccccc3C(F)(F)F)c(-c3ccco3)nc12	CCHF vOTU inh-1 30.2 (no result: ugtP null kill, BJeLR lethal, RN4220 kill, Mtb hypoxia rep, RecA splice inh) | CCHF vOTU inh-2 inactive
CC(=O)NCc1ccc(C(=O)CCl)cc1	none
CC(C)C[C@@H](CN1CCC[C@@H]1CN1C(=S)NC[C@@H]1Cc1ccc(O)cc1)N1C[C@H](Cc2ccc(O)cc2)N(CCc2ccccc2)C1=S	CCHF vOTU inh-1 30 (no result: ugtP null kill, BJeLR lethal, RN4220 kill, Mtb hypoxia rep, RecA splice inh) | CCHF vOTU inh-2 inactive
